Screens: PubChem, several laboratories
IEC-6 tox: cytotoxicity in IEC-6 intestinal epithelial cells, primary screen, cytotoxicity control for KLF5 inhibitor project, cell-based, luminescence; IEC-6 cytotoxicity, luminescence viability; AID 1825, 2009; 290,000 compounds, 0.78% hits; inhibition, % at 5 µM; in the data active = inhibition above about 22%;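 also: 0% = plate median of test compound wells and 100% = cytotoxic reference compound wells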
Ba/F3 V617F tox: reduced viability of JAK2V617F-dependent Ba/F3 cells, primary screen, JAK2V617F inhibitor project, cell-based, Ba/F3 EpoR-JAK2V617F, luminescence. ATP luminescence. inhibition, % at 5.6 µM. 220,000 compounds, 1.1% hits. AID 1446, 2008;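 active = inhibition above the campaign mean plus 3 SD over all tested compounds, cut at about 24% in these data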;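 also: cytokine-independent growth of Ba/F3 cells driven by EpoR plus mutant JAK2; 0% = DMSO-treated cells and 100% = JAK inhibitor I control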
APP transl inh: inhibitors of APP translation via 5'UTR reporter, primary screen, APP 5'UTR luciferase, SH-SY5Y cells; SH-SY5Y APP 5'UTR-luciferase reporter, luminescence; inhibition, % at 2 µM; 190,000 compounds, 0.82% hits; AID 1285, 2008;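 active = inhibition above a set limit, derived from the sample mean plus 3 SD, cut at about 45% in these data; inconclusive = one replicate passes the limit while the other fails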
aSyn 5UTR inh: MLPCN primary screen, SNCA 5' untranslated region | alpha-synuclein 5'UTR reporter, inhibitor activity | 300,000 compounds, 0.82% hits | inhibition, % (tested at 7.5 µM); in the data active = inhibition above about 60%; inconclusive = no clear call, values can overlap the other calls;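 also: H4 neuroglioblastoma cells stably carrying SNCA 5'UTR luciferase fusion; 0% = DMSO wells and 100% = positive control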
KLF5 inh: KLF5 expression inhibitors, primary screen, DLD-1 cells, luminescence; DLD-1 KLF5 promoter-luciferase reporter; inhibition, % at 5 µM; 290,000 compounds, 0.23% hits; AID 1700, 2009;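 active = inhibition above a per-plate limit of that plate's mean compound inhibition plus 3 SD, cut at about 60% in these data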;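 also: 0% = DMSO wells and 100% = LY294002 at 200 µM; higher means less KLF5 promoter-driven luciferase light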
BaF3 tox: parental Ba/F3 cell viability inhibition, counter-screen for JAK2V617F inhibitor project, murine pro-B, CellTiter-Glo luminescence; CellTiter-Glo ATP luminescence; inhibition, % at 5.6 µM; 220,000 compounds, 1.1% hits;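 active = inhibition above a per-campaign cutoff, the mean inhibition of all tested compounds plus 3 SD, cut at about 27% in these data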;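 also: 0% = DMSO wells and 100% = JAK Inhibitor I control wells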
* marks the source's active call; other numbers are inactive results; u = inconclusive; x = no result shown. Hits are enriched below; roughly 2.1% of the tested compounds scored in any of these assays.

SMILES	IEC-6 tox	Ba/F3 V617F tox	APP transl inh	aSyn 5UTR inh	KLF5 inh	BaF3 tox
COc1ccc(OC)c(N=Cc2c(O)[nH]c(=O)[nH]c2=O)c1	4.0	x	x	7.9	-3.4	x
C[N+]1=C(/C=C/Nc2ccccc2)C(C)(C)c2ccccc21	4.6	59.2*	-16.1	-93.1	-6.8	61.3*
O=C(/C=C/c1c[nH]c2ccccc12)c1c(O)n(CCc2ccccc2)c(=O)[nH]c1=O	0.6	-1.0	x	25.9	15.7	34.5*
CCCCn1c(O)c(C=NC2CCCCC2N)c(=O)[nH]c1=O (stereo not drawn)	-4.8	-1.0	-7.1	2.9	-8.7	5.9
c1cc2n(c1)-c1c(ccc3c1OCO3)CNC2c1ccc2c(c1)OCO2 (stereo not drawn)	7.8	-1.4	-5.4	0.6	5.2	2.0
CC(C)[C@]12O[C@H]1[C@@H]1O[C@]13[C@]1(O[C@H]1C[C@H]1C4=C(CC[C@@]13C)C(=O)OC4)[C@@H]2O	96.8*	99.1*	x	124.0*	104.4*	104.7*
CC(=O)O[C@@H]1/C=C/[C@](C)(O)C[C@@H](C)C/C=C/[C@H]2[C@H](O)C(C)=C(C)[C@H]3[C@H](Cc4ccccc4)NC(=O)[C@@]123	x	x	x	116.7*	x	x
O=C(c1ccccc1)C(CN1CCCC1)c1ccccc1 (stereo not drawn)	5.3	1.1	92.1*	-77.4	6.9	-0.3
CCOC(=O)CC(NC(=O)C(Cc1ccc(N(CCCl)CCCl)cc1)NC(C)=O)C(=O)OCC (stereo not drawn)	-3.0	-0.8	85.7*	38.2	-14.6	1.4
COC(=O)C1=C(c2cccc(OC)c2OC)C[C@@H]2CC[C@H]1N2C(=O)NC(C)C	x	x	x	11.8	x	x
CCCNC1=C(C)C(=O)C2=C(C1=O)C(COC(N)=O)[C@]1(OC)C3NC3CN21 (stereo partly drawn)	7.7	82.2*	x	-20.5	-12.7	61.8*
CC12CC[C@H]3[C@@H](CCC4(O)C[C@H](O)CCC34/C=N/NC(=O)c3ccccc3[N+](=O)[O-])C1(O)CCC2C1=CC(=O)OC1 (stereo partly drawn)	1.0	x	x	117.3*	-28.7	x
Cc1nc2cc([N+](=O)[O-])ccc2c(=O)n1-c1cccc(Br)c1	x	x	x	12.3	x	x
CC(C)(C)n1c(O)c(C=Nc2ccc3c(c2)CCC3)c(=O)[nH]c1=O	0.0	-2.9	2.9	-5.6	-30.2	63.0*
C=CCN1C(=O)NC(=O)/C(=C/C=C/c2ccccc2)C1=O	-2.4	4.5	73.8*	-69.5	-10.4	10.1
Cc1nc2ncnn2c(C)c1CCC(=O)N1CCC2(CC1)OCCO2	-1.3	-0.6	5.4	4.0	-11.7	1.6
OC[C@@H](O)CCl	x	x	x	-10.0	x	x
CCCCCn1c(=O)c(C(=O)Nc2cnccn2)c(O)c2ccccc21	-2.0	0.9	2.0	98.1*	-9.4	12.1
COc1cc(CN2CCN(c3cc(C)ccc3C)CC2)ccc1O	10.0	35.3*	-25.9	-22.7	-5.4	49.6*
COCCCn1c(N)c(C(=O)OCCOC)c2nc3ccccc3nc21	-2.0	1.7	-0.1	-24.6	-3.1	1.4
CNC(=O)Nc1ccc(C(=O)N/N=C\C23CC[C@@H](O)CC2(O)CC[C@@H]2[C@@H]3CCC3(C)C(C4=CC(=O)OC4)CCC23O)cc1 (stereo partly drawn)	0.8	2.6	x	19.1	-17.9	-0.7
CCCC[N+]12CCC(CC1)C(Cc1ccccc1)C2 (stereo not drawn)	-0.2	20.4	x	23.3	8.1	30.8*
Cn1c(O)c(C=Nc2ccc(F)cc2)c(=O)[nH]c1=O	-11.4	x	x	1.7	2.7	x
COc1ccc(C2NCc3ccc4c(c3-n3cccc32)OCO4)cc1O (stereo not drawn)	73.8*	75.3*	94.1*	u	55.4	73.2*
COC(=O)CC1(CC(=O)OC)C(=O)N(c2ccccc2)C(=O)N(c2ccccc2)C1=O	-2.4	x	x	-12.6	-32.7	x
SMILES	IEC-6 tox	Ba/F3 V617F tox	APP transl inh	aSyn 5UTR inh	KLF5 inh	BaF3 tox
CCOc1cc2c(cc1OCC)-n1cccc1C(c1ccc(C(C)C)cc1)NC2 (stereo not drawn)	12.9	x	x	11.7	-23.3	x
CNC(=O)NC(O)C(Cl)(Cl)Cl (stereo not drawn)	-2.4	x	x	3.5	-20.5	x
Cc1ccc(N2C(=O)NC(=O)/C(=C\C=C\c3ccco3)C2=O)cc1	-4.1	2.1	x	-92.5	-30.6	0.4
Cc1[nH]c2c(C(F)(F)F)cccc2c1CCN	6.4	4.0	47.6*	20.7	0.3	10.8
CCOC(=O)c1ccc2c(c1)n(Cc1ccccc1)c(C)[n+]2CC	-5.3	18.2	-41.1	31.8	-20.5	27.4*
CNC(=O)Oc1cccc(-c2cn3cc(Cl)ccc3n2)c1	-4.9	1.2	-170.1	u	8.9	5.8
CCN1C[C@@]2(COC)C3[C@@H](OC)[C@H]4[C@@H]1[C@@]3(C1C[C@@]3(O)[C@H](OC(=O)c5ccccc5)C1[C@]4(OC(C)=O)[C@@H](O)[C@H]3OC)[C@@H](OC)C[C@H]2O (stereo partly drawn)	x	x	x	-9.3	x	x
NC(N)=N/N=C/c1ccc(N2CCOCC2)cc1	3.5	58.2*	4.4	-20.9	4.1	71.5*
C[C@]12CC[C@H]3C(CCC4(O)CC(O)CC[C@]34C=O)C1=CC[C@H]2c1ccc(=O)oc1 (stereo partly drawn)	-12.1	x	x	81.5*	-30.9	x
CN1CC(C(=O)c2cccc(C(F)(F)F)c2)C(c2ccc(Cl)cc2)C1 (stereo not drawn)	3.4	x	x	-20.6	-5.9	x
COc1cccc(C2CC3C(=O)C=CC2N3Cc2ccccc2)c1 (stereo not drawn)	2.7	-0.5	4.7	0.9	-28.8	8.0
CCCCCCn1c(O)c(C=NC2CCCCC2N)c(=O)[nH]c1=O (stereo not drawn)	3.1	3.0	4.2	39.1	-35.1	93.3*
CNC(=O)Oc1ccc(-c2cn3cc(C)ccc3n2)cc1	2.4	10.8	-48.8	75.5*	46.6	7.1
COC(=O)C(O)(c1ccc(N(C)C(=O)c2cccs2)cc1)C(F)(F)F (stereo not drawn)	0.5	-1.8	8.4	-14.0	-2.0	5.5
CC12CC[C@H]3[C@@H](CCC4(O)C[C@H](O)CCC34/C=N/NC(=O)Cc3ccccc3)C1(O)CCC2C1=CC(=O)OC1 (stereo partly drawn)	-1.3	-4.4	2.5	24.8	9.8	-1.9
CN(C)c1ccc(C2C3C=CC(C3)C2(C#N)C(=O)O)c(Br)c1 (stereo not drawn)	4.1	x	x	12.9	10.8	x
CCCCCSc1cc(OC)c(CCN)cc1OC	12.1	7.6	55.1*	19.5	35.1	9.8
CC1CCC(C(C)C)C(OC(=O)Cn2c(COc3ccccc3)[n+](C)c3ccccc32)C1 (stereo not drawn)	-6.6	98.7*	x	66.5*	-1.7	100.9*
